PubChem BioAssay AID686979 (National Center for Advancing Translational Sciences (NCATS), 2013)
Where “and” joins values, the source holds several entries; their conditions need not be identical. Identical values can stand only once. The campaign covered roughly 420,000 compounds. About 50,000 (12%) were called active. Where a call stands in place of a potency, no number is given. Another 26% or so got no clear call; they are omitted. Calls come from the whole dose curve; as a rule, active = well fitted inhibition curve with a large enough effect; inconclusive = small, poorly fitted or top-dose-only effect; inactive = flat fitted curve, though single readings scatter. Many of the other results were omitted from the sample, so actives are more common in it than they were.

test: qHTS for Inhibitors of human tyrosyl-DNA phosphodiesterase 1 (TDP1): qHTS in cells in presence of CPT; settings: chicken DT40 Tdp1-/-;hTDP1 cells + 20 nM CPT, ATP luminescence, 48 h; series mostly up to 46.2 µM; note: nearly all actives have a fitted effect of over 55% in size
Summary of the method: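 Chicken DT40 Tdp1-/- cells complemented with human TDP1, 400 cells/well, exposed to compounds plus 20 nM camptothecin for at least 48 h at 37 C; viability read as ATP content by CellTiter-Glo luminescence.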
Potency is the fitted concentration of half-maximal effect.

Q: Which Potency does the source give for `O=c1[nH]c(=O)n(CCc2ccc(F)cc2)c(O)c1/C=N/N1CCCCC1` here?
A: The Potency was “inactive”.

Q: For `O=S(=O)(O)C(F)(F)C(F)(F)C(F)(F)C(F)(F)F`, which Potency is on record?
A: Its Potency is “inactive”.

Q: For `O=c1[nH]c(=O)n(-c2ccc(F)cc2)c(O)c1C=NCCN1CCCCC1`, which Potency is on record?
A: The Potency was “inactive”.

Q: Which Potency does the source give for `COc1cc2c(cc1OC)[C@@H]1C(=O)c3ccc(O)c(CC=C(C)C)c3OC1CO2` (stereo partly specified) here?
A: The Potency was “inactive”.

Q: Which Potency does the source give for `CCC1(CC(C)c2ccccc2)C(=O)NC(=O)NC1=O` (stereo unspecified) here?
A: The Potency was “inactive”.

Q: Which Potency does the source give for `c1ccc2c(c1)[I+]c1ccccc1-2` here?
A: The Potency was 33.5 nM (active) and 15.8 nM (active) and 79.4 nM (active).

Q: For `CC1C2Cn3c(nc4ccccc43)C1N(C)O2` (stereo unspecified), which Potency is on record?
A: The Potency was “inactive”.

Q: Which Potency does the source give for `COC(=O)[C@@]12C[C@@H](CC(=O)NCc3cccc(C(F)(F)F)c3)C(=O)N(Cc3ccco3)C1=CCC(C)(C)C2` here?
A: Its Potency is 20.6 µM (active).

Q: For `Cc1cc(OCc2cc(C(=O)O)oc2C)c2c3c(c(=O)oc2c1)CCCC3`, which Potency is on record?
A: The Potency was “inactive”.

Q: For `CCCOC(=O)C1C2c3ccccc3C(c3ccccc32)C1C(=O)O` (stereo unspecified), which Potency is on record?
A: The Potency was “inactive”.

Q: For `Cc1cc(C)cc(C(=O)N(CCc2ccccc2)C2=CC3CCC(C2)N3C)c1` (stereo unspecified), which Potency is on record?
A: The Potency was 20.6 µM (active).

Q: For `c1ccc2sc(SNC3CCCCC3)nc2c1`, which Potency is on record?
A: The Potency was “inactive”.

Q: With `COC(=O)N(c1ccc(OC)cc1)P1(=S)OCCC(C)O1` (stereo unspecified) as the compound, how does the Potency read?
A: Its Potency is 14.6 µM (active).

Q: Which Potency does the source give for `CNC(=O)O/N=C(\N)Cc1csc2ccccc12` here?
A: Its Potency is “inactive”.

Q: With `Cc1cc(N2C(=O)C3CCCN3C2c2ccc(Cl)c(Cl)c2)no1` (stereo unspecified) as the compound, how does the Potency read?
A: Its Potency is “inactive”.

Q: With `CCCCOc1ccc(C(=O)N2CC(=O)Nc3ccc(Br)cc3C2c2ccc(F)cc2)cc1` (stereo unspecified) as the compound, how does the Potency read?
A: The Potency was 23.1 µM (active).

Q: Which Potency does the source give for `CCN1c2nc3c(C)cccn3c(=O)c2CC2(C(=O)N(C)C(=O)N(C)C2=O)C1C` (stereo unspecified) here?
A: Its Potency is “inactive”.

Q: Which Potency does the source give for `OC1/C(=C/c2ccc(C(F)(F)F)cc2)N2CCC1CC2` (stereo unspecified) here?
A: Its Potency is “inactive”.

Q: Which Potency does the source give for `CN1CCN(C(=S)SCC(=O)Nc2ccc(Cl)cc2C(=O)c2ccccc2)CC1` here?
A: The Potency was 14.6 µM (active).

Q: With `COC(=O)C1=C(c2cc3ccccc3s2)C[C@@H]2CC[C@H]1N2C(=O)NC(C)C` as the compound, how does the Potency read?
A: The Potency was 23.1 µM (active).

Q: With `c1ccc2sc(C3CCCNC3)nc2c1` (stereo unspecified) as the compound, how does the Potency read?
A: Its Potency is “inactive”.

Q: With `CN(C)C(=O)NC(O)C(Cl)(Cl)Cl` (stereo unspecified) as the compound, how does the Potency read?
A: Its Potency is “inactive”.

Q: With `Cc1nc2ccc(N3CCN(C)CC3)cc2nc1C` as the compound, how does the Potency read?
A: Its Potency is “inactive”.

Q: Which Potency does the source give for `CCOCCc1c(O)[nH]c(=S)[nH]c1=O` here?
A: The Potency was “inactive”.

Q: For `COc1cccc(C(=O)N2C[C@H]3C[C@@H](C2)c2cccc(=O)n2C3)c1`, which Potency is on record?
A: Its Potency is “inactive”.

Q: With `Fc1cccc(F)c1CN1CCN(Cc2c(F)cccc2F)CC1` as the compound, how does the Potency read?
A: Its Potency is “inactive”.

Q: Which Potency does the source give for `N[C@H](Cc1o[nH]c(=O)c1Cl)C(=O)O` here?
A: Its Potency is “inactive”.

Q: Which Potency does the source give for `COC(=O)COc1cc(C)cc2oc(=O)c3c(c12)CCCC3` here?
A: The Potency was “inactive”.

Q: Which Potency does the source give for `COc1ccc(CCn2c(O)c(C=NC3CC3)c(=O)[nH]c2=O)cc1OC` here?
A: The Potency was “inactive”.

Q: With `CNC(=O)N(C)c1nnc(C(C)(C)C)s1` as the compound, how does the Potency read?
A: Its Potency is “inactive”.

Q: Which Potency does the source give for `CN1CCN(Cc2ccccc2C(F)(F)F)CC1` here?
A: Its Potency is “inactive”.

Q: For `CCOC(=O)CC1=C(C(=O)OCC)C2(C(=O)N1)C(C(=O)OC)=C(N)Oc1ccccc12` (stereo unspecified), which Potency is on record?
A: The Potency was “inactive”.

Q: Which Potency does the source give for `COc1ccc(Cn2c(O)c(/C=C3/C=CC=N3)c(=O)[nH]c2=O)cc1` here?
A: The Potency was 20.6 µM (active).

Q: With `CCC(=O)OC(Cc1ccccc1)(c1ccccc1)C(C)CN(C)C` (stereo unspecified) as the compound, how does the Potency read?
A: The Potency was “inactive”.

Q: With `NS(=O)(=O)c1ccc(CCNC(=O)c2ccc(Cl)c(S(=O)(=O)N3CCCCCC3)c2)cc1` as the compound, how does the Potency read?
A: Its Potency is 20.6 µM (active).

Q: With `COC(=O)C1=C(c2ccccc2)C[C@@H]2CC[C@H]1N2C(=O)NCc1ccco1` as the compound, how does the Potency read?
A: The Potency was “inactive”.

Q: Which Potency does the source give for `Cc1cccc(Cn2cccc(C(=O)Nc3ccc4c(c3)OCCO4)c2=O)c1` here?
A: The Potency was 9.2 µM (active).

Q: For `CCC(C)n1c(O)c(/C=N/Nc2nc3c(c(=O)n(C)c(=O)n3C)n2C)c(=O)[nH]c1=S` (stereo unspecified), which Potency is on record?
A: The Potency was “inactive”.

Q: For `O=C(O)C1CSC(c2cccnc2)N1` (stereo unspecified), which Potency is on record?
A: The Potency was “inactive”.

Q: With `O=C(Nc1ccc(Cl)cc1C(=O)c1ccccc1)c1cc(Cl)cc(Cl)c1` as the compound, how does the Potency read?
A: Its Potency is “inactive”.

Q: With `COC([CH2][Hg])CNC(=O)c1ccccc1OCC(=O)O` (stereo unspecified) as the compound, how does the Potency read?
A: The Potency was 1.06 µM (active).

Q: Which Potency does the source give for `CC(C)CN1CCN(Cc2ccccc2C(F)(F)F)CC1CCO` (stereo unspecified) here?
A: Its Potency is “inactive”.

Q: With `CC(C)(C)c1ccc(S(=O)(=O)Nc2ccc(O)c(Sc3nc4ccccc4s3)c2)cc1` as the compound, how does the Potency read?
A: The Potency was 18.4 µM (active).

Q: With `CN(C)C(=O)Oc1ccc2c(c1)O/C(=C\c1ccccc1)C2=O` as the compound, how does the Potency read?
A: The Potency was “inactive”.

Q: Which Potency does the source give for `OC[C@@H]1CN(Cc2ccncc2)C[C@H](n2cnc3c(N4CCN(c5ccccc5)CC4)ncnc32)O1` here?
A: Its Potency is 2.06 µM (active).

Q: For `CN(C)C(=O)Oc1cc(=O)n2c3c(cccc13)CCC2`, which Potency is on record?
A: The Potency was “inactive”.

Q: With `CC(Cc1cccs1)NCc1ccc(Cl)cc1` (stereo unspecified) as the compound, how does the Potency read?
A: Its Potency is “inactive”.

Q: With `CN1C2C=C(N(C(=O)c3ccc(Cl)cc3)c3ccccc3)CC1CC2` (stereo unspecified) as the compound, how does the Potency read?
A: Its Potency is “inactive”.

Q: For `OC(CNC1CCCCC1)c1ccccc1` (stereo unspecified), which Potency is on record?
A: The Potency was “inactive”.

Q: With `CN(C)C(=O)Oc1ccc(NC(=O)N2CCOCC2)cc1` as the compound, how does the Potency read?
A: Its Potency is “inactive”.

Q: For `O=C1NC(=O)N(CCc2ccc(F)cc2)C(=O)/C1=C/C=C/c1ccccc1`, which Potency is on record?
A: The Potency was 3.26 µM (active).

Q: Which Potency does the source give for `CN(C)CC1Oc2ccccc2OC1(O)c1ccccc1` (stereo unspecified) here?
A: The Potency was 2.06 µM (active).

Q: For `C[C@@]12CCC3C(CC[C@@H]4CC(O)CC[C@@]34C)C1CCC2O` (stereo partly specified), which Potency is on record?
A: Its Potency is “inactive”.

Q: With `Clc1ccc([C@@H]2C[C@H]3CC[C@@H]2N3)cn1` as the compound, how does the Potency read?
A: The Potency was “inactive”.

Q: With `c1cc2c(cc1[C@H]1OC[C@H]3[C@@H]1CO[C@@H]3c1ccc3c(c1)OCO3)OCO2` as the compound, how does the Potency read?
A: The Potency was “inactive”.

Q: With `CNP1(NC)=Nc2nn(-c3ccccc3)c(N)c2C(c2ccccc2)=N1` as the compound, how does the Potency read?
A: Its Potency is “inactive”.

Q: Which Potency does the source give for `C[C@H]1CN([C@@H](C)CO)C(=O)CCCn2nncc2CO[C@H]1CN(C)C(=O)Oc1ccccc1` here?
A: The Potency was “inactive”.

Q: With `C=CCSSCC=C` as the compound, how does the Potency read?
A: Its Potency is “inactive”.

Q: Which Potency does the source give for `COC(=O)C(O)(c1ccc(NC(=O)c2ccco2)c(OC)c1)C(F)(F)F` (stereo unspecified) here?
A: Its Potency is “inactive”.

Q: For `Cc1cc2ccccn2c1C(C[N+](=O)[O-])c1c(F)cccc1Cl` (stereo unspecified), which Potency is on record?
A: Its Potency is 18.4 µM (active).

Q: For `CN1CCN(Cc2ccc(OC(F)(F)F)cc2)CC1`, which Potency is on record?
A: Its Potency is “inactive”.

Q: With `O=C(Cc1ccccc1[N+](=O)[O-])N1CCN(Cc2ccc3c(c2)OCO3)CC1` as the compound, how does the Potency read?
A: Its Potency is “inactive”.

Q: With `Nc1ccc(C(=O)N/N=C2/CN3CCC2CC3)cc1` as the compound, how does the Potency read?
A: Its Potency is “inactive”.

Q: Which Potency does the source give for `CN(C)CC1CCCCC1=O` (stereo unspecified) here?
A: Its Potency is 5.8 µM (active).

Q: Which Potency does the source give for `O=c1c2ccccc2nc(/C=C/c2ccco2)n1-c1ccccc1O` here?
A: The Potency was 14.6 µM (active).

Q: Which Potency does the source give for `C/C(=C\C=C/[C@@H](C)C(=O)O)[C@H]1CN[C@H](C(=O)O)[C@@H]1CC(=O)O` here?
A: Its Potency is “inactive”.
